Data from PubChem BioAssay (NCATS).
Records with an inconclusive call do not appear. Activity calls are given as the source filed them. Calls follow the shape of the dose curve; as a rule, active = well fitted curve in the direction sought with a large enough effect; inconclusive = small, poorly fitted or top-dose-only effect, or another doubt; inactive = no such curve, though single readings can be large; an effect the other way counts as inactive or inconclusive.

What was measured:
[1] = Quantitative High-Throughput drug screen in 47 multiple myeloma cell lines against the NCATS MIPE library collection: FR4_PLB cell viability assay (AID 1918924; also: nearly all actives have a fitted effect of over 35% in size; also: potency is read from the fitted curve at half-maximal effect)
In short: (§1)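 Viability readout: CellTiter-Glo luminescence following 5 min room-temperature incubation with reagent. Prior exposure: 48 h, 37C, humidified 5% CO2, 500 cells per well.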

[2] = Quantitative High-Throughput drug screen in 47 multiple myeloma cell lines against the NCATS MIPE library collection: Delta47_JCRB cell viability assay (AID 1918925; also: nearly all actives have a fitted effect of over 45% in size; also: potency is read from the fitted curve at half-maximal effect)
In short: (§2)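 Myeloma cell lines, 500 cells per well, exposed to MIPE 4.0 library compounds for 48 h at 37C, 5% CO2. Viability from ATP by CellTiter-Glo luminescence; normalised to DMSO (100%) and media-only (0%) wells.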

[3] = Quantitative High-Throughput drug screen in 47 multiple myeloma cell lines against the NCATS MIPE library collection: EJM_DSMZ cell viability assay (AID 1918926; also: nearly all actives have a fitted effect of over 30% in size; also: potency is read from the fitted curve at half-maximal effect)
In short: as §2

[4] = Quantitative High-Throughput drug screen in 47 multiple myeloma cell lines against the NCATS MIPE library collection: ARP1_JJKsccF8 cell viability assay (AID 1918928; also: nearly all actives have a fitted effect of over 40% in size; also: potency is read from the fitted curve at half-maximal effect)
In short: (§3)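 ATP readout (CellTiter-Glo), 48 h drug incubation, 37 °C/5% CO2, 500 cells per well; normalisation to DMSO (100%) and media-only (0%) controls.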

[5] = Quantitative High-Throughput drug screen in 47 multiple myeloma cell lines against the NCATS MIPE library collection: ARD_JJKsccE7 cell viability assay (AID 1918929; also: potency is read from the fitted curve at half-maximal effect)
In short: as §2

[6] = Quantitative High-Throughput drug screen in 47 multiple myeloma cell lines against the NCATS MIPE library collection: Karpas620_DSMZ cell viability assay (AID 1918959); also: nearly all actives have a fitted effect of over 30% in size; also: potency is read from the fitted curve at half-maximal effect
In short: as §1

[7] = Quantitative High-Throughput drug screen in 47 multiple myeloma cell lines against the NCATS MIPE library collection: KMM1_JCRB cell viability assay (AID 1918960); also: nearly all actives have a fitted effect of over 30% in size; also: potency is read from the fitted curve at half-maximal effect
In short: as §3

[8] = Quantitative High-Throughput drug screen in 47 multiple myeloma cell lines against the NCATS MIPE library collection: KHM11_PLB cell viability assay (AID 1918962); also: nearly all actives have a fitted effect of over 35% in size; also: potency is read from the fitted curve at half-maximal effect
In short: as §1

[9] = Quantitative High-Throughput drug screen in 47 multiple myeloma cell lines against the NCATS MIPE library collection: JIM3_ECACC cell viability assay (AID 1918963; also: nearly all actives have a fitted effect of over 35% in size; also: potency is read from the fitted curve at half-maximal effect)
In short: as §1

[10] = Quantitative High-Throughput drug screen in 47 multiple myeloma cell lines against the NCATS MIPE library collection: JIM1_ECACC cell viability assay (AID 1918964; also: potency is read from the fitted curve at half-maximal effect)
In short: as §2

[11] = Quantitative High-Throughput drug screen in 47 multiple myeloma cell lines against the NCATS MIPE library collection: H1112_PLB cell viability assay (AID 1918967; also: nearly all actives have a fitted effect of over 30% in size; also: potency is read from the fitted curve at half-maximal effect)
In short: as §2

[12] = Quantitative High-Throughput drug screen in 47 multiple myeloma cell lines against the NCATS MIPE library collection: KMS27_JCRB cell viability assay (AID 1918970); also: nearly all actives have a fitted effect of over 30% in size; also: potency is read from the fitted curve at half-maximal effect
In short: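 ATP-based viability (CellTiter-Glo luminescence) is measured in cells treated 48 h with approved and investigational drugs at 37 °C. Controls are DMSO-only wells for full viability and media-only wells for none.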

[13] = Quantitative High-Throughput drug screen in 47 multiple myeloma cell lines against the NCATS MIPE library collection: KMS12PE_JCRB cell viability assay (AID 1918972); also: nearly all actives have a fitted effect of over 30% in size; also: potency is read from the fitted curve at half-maximal effect
In short: (§4)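 Approved and investigational drugs from MIPE 4.0 were added by pin tool to 500 cells per well. After 48 hours at 37C, ATP-based CellTiter-Glo luminescence indicated remaining viability.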

[14] = Quantitative High-Throughput drug screen in 47 multiple myeloma cell lines against the NCATS MIPE library collection: Karpas417_ECACC cell viability assay (AID 1918961); conditions: Karpas417 myeloma viability, CellTiter-Glo ATP luminescence, 48 h; viability (% of DMSO): at 45.8 µM (top of the series)
In short: as §4

[15] = Quantitative High-Throughput drug screen in 47 multiple myeloma cell lines against the NCATS MIPE library collection: KMS12BM_JCRB cell viability assay (AID 1918971); also: nearly all actives have a fitted effect of over 35% in size; also: potency is read from the fitted curve at half-maximal effect
In short: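 We plated 500 myeloma cells per well, pinned in MIPE 4.0 compounds, and incubated for 48 hours at 37C. ATP was then quantified with CellTiter-Glo, with DMSO and media-only wells defining 100% and 0%.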

[16] = Quantitative High-Throughput drug screen in 47 multiple myeloma cell lines against the NCATS MIPE library collection: INA6_PLB cell viability assay (AID 1918965; also: potency is read from the fitted curve at half-maximal effect; nearly all actives have a fitted effect of over 55% in size)
In short: as §4

[17] = Quantitative High-Throughput drug screen in 47 multiple myeloma cell lines against the NCATS MIPE library collection: JJN3_DSMZ cell viability assay (AID 1918966; also: potency is read from the fitted curve at half-maximal effect; nearly all actives have a fitted effect of over 50% in size)
In short: as §2

[18] = Quantitative High-Throughput drug screen in 47 multiple myeloma cell lines against the NCATS MIPE library collection: Karpas25_ECACC cell viability assay (AID 1918968)
In short: as §2

[19] = Quantitative High-Throughput drug screen in 47 multiple myeloma cell lines against the NCATS MIPE library collection: KMS20_JCRB cell viability assay (AID 1918973); also: potency is read from the fitted curve at half-maximal effect; nearly all actives have a fitted effect of over 45% in size
In short: as §2

Measured: Potency

COc1ccc(C=Cc2cc(OC)c(OC)c(OC)c2)cc1O
not listed: [14] | [15] | [16] | [17] | [18] | [19]
inactive: all other assays above

COC(=O)C[C@](O)(CCCC(C)(C)O)C(=O)O[C@@H]1C(OC)=C[C@]23CCCN2CCc2cc4c(cc2[C@H]13)OCO4
not listed: [5] | [16] | [17] | [18] | [19]
inactive: all other assays above

CC(=O)OCC(=O)[C@@]1(O)[C@H](C)C[C@H]2[C@@H]3C=C(C)C4=Cc5c(cnn5-c5ccccc5)C[C@]4(C)[C@@H]3[C@@H](O)C[C@@]21C
active: [1] 14.8 µM | [2] 5.9 µM | [3] 20.9 µM | [4] 4.69 µM | [6] 8.33 µM | [8] 16.6 µM | [9] 9.35 µM | [10] 9.35 µM | [16] 5.26 µM | [17] 9.35 µM | [11] 10.5 µM | [15] 16.6 µM | [13] 8.33 µM

Cc1cc(CN2CCN(c3c(Br)cnc4nc(-c5ccc(N6CCN(C)CC6)cc5)[nH]c34)CC2)no1
inactive: [7] | [14] | [12]
active: [1] 18.7 µM | [2] 2.64 µM | [3] 6.62 µM | [4] 14.8 µM | [8] 5.26 µM | [9] 7.43 µM | [16] 2.64 µM | [17] 10.5 µM | [11] 10.5 µM | [18] 3.32 µM | [15] 18.7 µM | [19] 2.35 µM

CC=C1NC(=O)[C@H]2CSSCCC=C[C@H](CC(=O)N[C@H](C(C)C)C(=O)N2)OC(=O)[C@H](C(C)C)NC1=O
active: [1] 0.0105 µM | [2] 0.0166 µM | [3] 0.0296 µM | [4] 0.0264 µM | [5] 0.0118 µM | [6] 0.0264 µM | [7] 0.0074 µM | [8] 0.0166 µM | [9] 0.0469 µM | [10] 0.0093 µM | [17] 0.0418 µM | [11] 0.0372 µM | [18] 0.0148 µM | [12] 0.001 µM | [15] 0.0105 µM | [19] 0.0209 µM
